Screens (PubChem BioAssay)
HCV inhibitor = blocks hepatitis C virus | hit rate 3.4% among 340,000 | AID 651820 | Potency, µM (doses to about 41.8 µM), for inactives: at the top dose activity change, negative = inhibition, usual class: inhibitors | Huh7.5.1 HCVcc-Cre infection, luciferase reporter, 44 h
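Infectious HCVcc-Cre (~0.5 moi) was added to cells just after compound, with cells seeded 4 h earlier at 1,000 per well. Luciferase activity after 44 h culture reported infection; substrate was incubated 15 min at room temperature before reading.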
Pf growth 48h = P. falciparum growth inhibition at 48 hours (one generation); P. falciparum luciferase growth in erythrocytes, 48 h; Potency, µM (top dose mostly 28.7 µM), for inactives: top-dose activity change, negative = inhibition, usual class: inhibitors; hit rate 5.9% among 310,000; AID 504832
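Growth was read as firefly luciferase luminescence after a 48 h, 37 C, 5% CO2 exposure of compounds to reporter-bearing P. falciparum cultures (0.1% parasitemia, 2% hematocrit final) in Albumax-supplemented RPMI 1640.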
Pf growth 96h = P. falciparum growth inhibition at 96 hour, primary screen for plastid delayed-death inhibitors; P. falciparum luciferase reporter growth, 96 h; Potency, µM (doses to about 28.7 µM), inactives show top-dose activity change, negative = inhibition, most hits filed as inhibitors; hit rate 6.9% among 320,000; AID 504834
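P. falciparum expressing integrated firefly luciferase grown in erythrocytes (2% hematocrit, 0.05% parasitemia final) with compounds for 96 hours at 37 C, 5% CO2. Growth inhibition read as loss of luminescence after adding luciferase detection reagent.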
AMA1 RON2 block = disrupts binding of P. falciparum AMA1 to RON2; AlphaScreen AMA1-biotinylated RON2 peptide binding; Potency, µM (top dose mostly 58.2 µM), for inactives: top-dose activity change, negative = inhibition, actives largely listed as inhibitors; hit rate 0.2% among 360,000; AID 720542;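 further: 0% = vehicle wells and -100% = peptide control; nearly all actives have a fitted effect of over 45% in size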
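AMA1 (3D7) with his tag at 25 nM final met compounds first, then biotinylated RON2 peptide at 25 nM; detection used donor plus acceptor beads, 10 µg/mL apiece, read by AlphaScreen after 30 min at room temperature.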
* hit, by the source's call. A selection: hits, their analogues and other compounds. The true share with any hit is near 11%. The call rests on the fitted dose curve; in most records, active means well fitted curve in the direction sought with a large enough effect; inconclusive means small, poorly fitted or top-dose-only effect, or another doubt; inactive means no such curve, though single readings can be large; an effect the other way counts as inactive or inconclusive. Unless noted, on the % scale 0 is the no-effect control and ±100 the full control effect; potency means the concentration at half of the fitted maximal effect.

Results for COc1ccc(C(CNC(=O)c2cccc(S(=O)(=O)Nc3ccc(F)cc3)c2)N(C)C)cc1 (stereo not given) ?
HCV inhibitor: inconclusive; Pf growth 48h: 12µM*; Pf growth 96h: 9.3µM*; AMA1 RON2 block: 14%

Results for Nc1cc(=O)nc(SCC(=O)Nc2ccccc2)n1-c1ccccc1 ?
HCV inhibitor: 10%; Pf growth 48h: 1%; Pf growth 96h: 1.9µM*; AMA1 RON2 block: -10%

What do the screens show for `COC(=O)c1ccc2c(=O)n(CCN3CCOCC3)c(SCC(=O)C(C)(C)C)nc2c1`?
HCV inhibitor: 10%; Pf growth 48h: inconclusive; Pf growth 96h: 13µM*; AMA1 RON2 block: 0%

How did O=C1CC(c2c[nH]c3ccccc23)C(=O)N1c1ccccc1 (stereo not given) do in these assays?
HCV inhibitor: 8%; Pf growth 48h: 11%; Pf growth 96h: 7.4µM*; AMA1 RON2 block: 5%

Results for COc1ccc(NC(=O)CCCNC(=O)Cn2cnc3sc4c(c3c2=O)CCCC4)c(OC)c1 ?
HCV inhibitor: -2%; Pf growth 48h: -13%; Pf growth 96h: 15%; AMA1 RON2 block: 10%

How did Cc1cccc(OCCSc2nnc(-c3ccoc3C)n2C)c1 do in these assays?
HCV inhibitor: -13%; Pf growth 48h: -3%; Pf growth 96h: 12µM*; AMA1 RON2 block: -4%

Results for O=C(Nc1ccc2c(c1)OCO2)c1csc([C@H]2C[C@H](O)[C@@H](CO)O2)n1 ?
AMA1 RON2 block: -5%

How did CC(C)Cn1c(N)c(C(=O)COC(=O)/C=C/c2ccccc2)c(=O)n(C)c1=O do in these assays?
HCV inhibitor: 7.1µM*; Pf growth 48h: inconclusive; Pf growth 96h: 10µM*; AMA1 RON2 block: -13%

Results for CC(C)NC(=O)C1(C#N)C=C1c1ccccc1 (stereo not given) ?
AMA1 RON2 block: -6%

How did O=C(NCCCN1CCOCC1)c1cccc(S(=O)(=O)N2CCc3ccccc32)c1 do in these assays?
AMA1 RON2 block: 0%

What do the screens show for `O=C(NCC1CCCO1)C(c1ccc(F)cc1)N(Cc1ccc(F)cc1)C(=O)Cn1nnc(-c2cccs2)n1` (stereo not given)?
HCV inhibitor: 2.5µM*; Pf growth 48h: inconclusive; Pf growth 96h: inconclusive; AMA1 RON2 block: -11%

Results for COc1ccc(C(=O)Nc2ccc3[nH]ncc3c2)cc1 ?
HCV inhibitor: -22%; Pf growth 48h: 158%; Pf growth 96h: 133%; AMA1 RON2 block: -10%

Results for Cc1ccc(S(=O)(=O)Nc2ccc3c(c2)nc(CCN2CCN(c4ccccn4)CC2)n3C)cc1 ?
HCV inhibitor: inconclusive; Pf growth 48h: inconclusive; Pf growth 96h: inconclusive; AMA1 RON2 block: -12%

Results for O=C1c2ccccc2C(Nc2cccnc2)N1Cc1ccc2c(c1)OCO2 (stereo not given) ?
HCV inhibitor: 7%; Pf growth 48h: -14%; Pf growth 96h: 1.5µM*; AMA1 RON2 block: -6%

Results for COc1ccc(-n2c(SCC(=O)Nc3nccs3)nc3sc4c(c3c2=O)CCN(C)C4)cc1 ?
HCV inhibitor: -4%; Pf growth 48h: inconclusive; Pf growth 96h: inconclusive; AMA1 RON2 block: -6%

What do the screens show for `CC(=O)n1cc([C@H]2C=C(C(=O)NCc3ccccc3)O[C@@H](OCCCCO)C2)c2ccccc21`?
HCV inhibitor: -20%; Pf growth 48h: 5.9µM*; Pf growth 96h: inconclusive; AMA1 RON2 block: 6%

Results for CC(C)c1ccc2nc(SCC(=O)NCC3CCCO3)c(C#N)cc2c1 (stereo not given) ?
HCV inhibitor: inconclusive; Pf growth 48h: 19%; Pf growth 96h: -20%; AMA1 RON2 block: 5%

Results for CCCS(=O)(=O)c1c(S(=O)(=O)CCC)c2ccc(C(N)=O)cn2c1C(=O)c1ccccc1 ?
HCV inhibitor: -3%; Pf growth 48h: -29%; Pf growth 96h: 6%; AMA1 RON2 block: 15%

Results for CCC(c1nnnn1CCOC)N(Cc1ccc(C)cc1)Cc1cc2cc(OC)ccc2[nH]c1=O (stereo not given) ?
HCV inhibitor: 6%; Pf growth 48h: 10µM*; Pf growth 96h: 8%; AMA1 RON2 block: -10%

What do the screens show for `CCOC(=O)c1cccc(NC(=O)Cn2nc(C)n3cccc3c2=O)c1`?
HCV inhibitor: 10%; Pf growth 48h: -7%; Pf growth 96h: inconclusive; AMA1 RON2 block: -5%

Results for CN(C)CCCN(C(=O)c1ccc(S(=O)(=O)N2CCCCCC2)cc1)c1nc2c(F)cc(F)cc2s1 ?
HCV inhibitor: -20%; Pf growth 48h: inconclusive; Pf growth 96h: -2%; AMA1 RON2 block: -3%
